Source: PubChem BioAssay AID1259415 (National Center for Advancing Translational Sciences (NCATS), 2018)
Hit rate of the full screen: of about 410,000 compounds, about 18,000 (4.4%) were called active. Roughly 7% stayed inconclusive and do not appear here. Only a selection was taken, and actives are over-represented in it overall. Values without a mark were called inactive. Cut-off read from the data, not from the text of the source: active = activity change below about -60%; inconclusive = no clear call, values can overlap the other calls; inactive = above about -39%.

Assay: qHTS Assay for inhibitors of the human cytomegalovirus (HCMV)
Settings: HFF cells, HCMV-luciferase reporter, 72 h; at 57.5 µM; stronger effect = lower value
Method in brief: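 Two-dose cell screen: HFF monolayers treated with compounds and infected with luciferase-expressing HCMV at 1 PFU/cell, 72 h at 37C, then lysed for luciferase measurement.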
% is set by controls: 0 for no effect and ±100 for the full control effect.

Structure (SMILES) | activity change, negative = inhibition
O=C(CCNS(=O)(=O)c1ccccc1C(F)(F)F)Nc1ccncc1 | 6.98%
Cc1cccc(OCCCC(=O)Nc2ccc(S(=O)(=O)N3CCCC3)cc2)c1 | 10.4%
CC(C)(CNC(=O)c1ccc(Cl)c(S(=O)(=O)N2CCc3ccccc3C2)c1)N1CCOCC1 | -77.7% (active)
CCCCCNC(=O)c1cccnc1SCC(=O)Nc1ccccc1OC | -9.93%
CCc1cc2c(NC3CCCC3)ncnc2s1 | -76.1% (active)
COC(=O)c1ccccc1NC(=O)c1cc(-c2ccccc2O)no1 | -14.2%
CSc1ccc(C2C(C(=O)Nc3ccccc3)=C(C)Nc3nc4ccccc4n32)cc1 (stereo not given) | 8.38%
O=C(CNC(=O)COc1ccccc1)NCCc1ccccn1 | 31.2%
CCOc1ccc2c(=O)c(-c3ccc4c(c3)OCCCO4)c(C)oc2c1 | 20.1%
CC1CCCCN1S(=O)(=O)c1ccc(F)c(C(=O)Nc2ccccc2C(F)(F)F)c1 (stereo not given) | 11%
COC(=O)[C@@]1(Cc2ccc(F)cc2)[C@H]2c3cc(C(=O)N4CCCC4)n(C[C@H](O)CO)c3C[C@H]2CN1C(=O)c1ccccc1 | 5.98%
CC(C)(C)CC(C)(C)NCC(O)COCCOc1ccc(Br)cc1 (stereo not given) | -100% (active)
COc1ccc(C2CC(=O)Nc3c2c(=O)nc2c(C)cccn32)cc1OC (stereo not given) | 3.37%
O=C(/C(=C/c1cccc(Cl)c1)c1nc2ccccc2[nH]1)c1ccccc1 | -99.6% (active)
CCc1ccc(C(=O)NNC(=O)C2CCN(c3ncnc4sc(C)c(C)c34)CC2)cc1 | -65.2% (active)
CCn1c(SCC(=O)NC2CC2)nnc1-c1ccncc1 | 56.4%
CCOc1ccccc1NC(=O)C1=C(C)Nc2ncnn2C1c1ccc(NC(C)=O)cc1 (stereo not given) | 4.88%
CC1CCCC(NC(=O)COC(=O)[C@@H]2CC(O)CN2S(=O)(=O)c2ccc3c(c2)OCCO3)C1C (stereo not given in full) | 10.5%
CCC(=O)Nc1c(C(=O)N2CCN(c3ccc(F)cc3)CC2)oc2ccccc12 | -20.1%
Cc1ccc2cccc(NC(=O)c3ccc(OC(C)C)cc3)c2n1 | 9.69%
CCC(=O)Nc1cccc(C(=O)OCc2cc(=O)n3nc(CC)sc3n2)c1 | -14.2%
CC(=O)c1ccccc1OCc1ccc(C(=O)c2ccccc2)cc1 | -23.4%
COc1ccc(C)cc1NC(=O)COCc1cc(-c2cccs2)on1 | -10.8%

Structure (SMILES) | activity change, negative = inhibition
Cc1[nH]c(=O)c(C(=O)/C=C/c2ccccc2)c2c1CCCC2 | -104% (active)
Cc1ccc(C(C)C)cc1OCCN1CCCC1 | 2.84%
Cc1cccc(C(=O)N2c3nc(-c4ccco4)nn3C3(CCCCC3)[C@@H]3CCCC[C@@H]32)c1 | -17.9%
c1ccc2sc(SNC3CCCCC3)nc2c1 | 15%
Cc1ccc(Cl)cc1NC(=O)CCS(=O)(=O)c1ccc(Br)s1 | -33.6%
COc1ccc(CNc2c(CO)cnc3c2cnn3C)cc1 | -66.6% (active)
CC(=O)N1Cc2cc(C(=O)NCc3cccc(F)c3)nc(-c3cccc(C4=CCCCC4)c3)c2[C@H]1CCO | 3.64%
Cn1nnnc1SCCCNCc1cccc(OCc2ccc(Cl)cc2)c1 | 12.4%
O=C1c2cccc3c([N+](=O)[O-])ccc(c23)C(=O)N1CC1CCCO1 (stereo not given) | -82.1% (active)
O=C(Nc1ccc(Br)cn1)C1CCN(S(=O)(=O)c2cccs2)CC1 | -89.3% (active)
O=C1OCCC1=COCCCCOC=C1CCOC1=O | 19%
CC1=C(C(=O)N2CCN(c3cccc(C(F)(F)F)c3)CC2)C2(CCCCC2)OC1=O | 30.4%
CC1(C(=O)Nc2ccc3c(c2)OCCO3)CCN1C(=O)Cc1cc(F)ccc1F (stereo not given) | 20.3%
CC(C)OCCCNc1ncnc2c1[nH]c1ccc(F)cc12 | -79% (active)
CC(C)CC1NC(=O)c2cc(Cl)ccc2-n2c1nc1ccccc1c2=O (stereo not given) | -99.6% (active)
COc1ccccc1C(=O)NCCn1cc(SCc2ccccc2Cl)c2ccccc21 | 20.2%
CCc1nc2ccc(C(=O)N3CCN(c4cc(Cl)ccc4C)CC3)cc2nc1CC | 33.5%
Cc1cc(C)c(/C=C/c2onc(C)c2S(=O)(=O)N2CCC(C(=O)Nc3ccc(Cl)cc3C)CC2)c(C)c1 | -20.3%
CCOc1ccc(OCc2ccc(C(=O)N(C)c3ccccc3)o2)cc1 | 41.3%
CC1=CC(C)(C)NC(=S)N1NC(=O)c1ccccc1Cl | 38.2%
O=C(NC1CCCC1)N1CC(=O)N2[C@H](C1)[C@@H](c1ccc(Br)cc1)[C@@H]2CO | 13.9%
Cc1ccc(CN2CCC(CNC(=O)c3cnn(-c4ccc(C)cc4)c3C3CCN(C(=O)OC(C)(C)C)CC3)CC2)cc1 | 0%
Cc1ccc(CCNC(=O)c2ccc3c(c2)N(Cc2cc(C)ccc2C)C(=O)c2ccccc2S3=O)cc1 (stereo not given) | -0.139%

Structure (SMILES) | activity change, negative = inhibition
COc1ccc(-c2nc(CN3CCC(C(=O)NCCN(CC(C)C)CC(C)C)CC3)c(C)o2)cc1OC | -0.431%
COc1ccc(Cn2c(=O)sc3ccccc32)cc1OC | -99.8% (active)
CC1(C)C2CC=C(/C=N/NC(=O)c3ccc(Cl)cc3)C1C2 (stereo not given) | 23.1%
COc1cc(Cl)ccc1Nc1ncc(C(=O)N2CCN(c3ccccc3OC)CC2)c2ccccc12 | 9.53%
COc1ccc(C(F)(F)F)cc1NC(=O)c1sc2nc(-c3cccs3)ccc2c1N | 14.5%
O=C(O)/C(=C/c1cccnc1)NC(=O)c1ccccc1 | 6.75%
Cc1ccc(NC(=O)N2c3ccccc3SC2c2ccco2)c(C)c1 (stereo not given) | -32.4%
COc1ccc(CCNC(=O)C(=O)NCC(c2ccco2)S(=O)(=O)c2cccs2)cc1OC (stereo not given) | 0.563%
COc1cc(OC)c(C(=O)NC2CC(C)(C)NC(C)(C)C2)cc1OC | 37.1%
C/C(=N\Nc1ccc([N+](=O)[O-])cc1)c1ccc(-n2nncc2C(C)(C)C)cc1 | -14.8%
Cc1c(NC(=O)C(C)(C)C)cccc1-c1nc2ccccc2s1 | 39.5%
CCOC(=O)c1ccc(NC(=O)Cn2c(=O)cc(C)c3c(C)nn(-c4cccc(F)c4)c32)cc1 | 2.32%
O=c1cc(COc2cccc(C(F)(F)F)c2)nc2sc3c(n12)CCCC3 | -0.855%
COc1cccc(CNC(=O)c2cc(=O)[nH]c3ccc(S(=O)(=O)N4CCCCC4)cc23)c1 | 0.829%
Cc1ccc(-n2c3nc(=O)[nH]c(=O)c-3cc3c(Cl)cccc32)cc1 | -14.6%
O=C(NC(=O)N1CCSCC1)c1c(Cl)cccc1Cl | 7.68%
Cc1nc(NC(=O)C2CCCCC2)sc1C | 62.5%
CCCn1nnnc1NCc1ccc(OC)cc1 | -30.2%
Cc1cccn2c(=O)c3cc(C(=O)NC(C)c4ccccc4)c(=N)n(CCCO)c3nc12 (stereo not given) | -15.1%
O=[N+]([O-])c1ccc2nc(-c3ccccn3)[nH]c2c1 | -79.3% (active)
Cc1ccc(-c2csc(NC(=O)C3=COCCO3)n2)cc1C | -61.5% (active)
COc1ccc(-c2nc(Cn3c(=O)cc(C)c4c(C)nn(-c5ccccc5)c43)c(C)o2)cc1OC | 18.8%
CC1(C(=O)O)CCN1C(=O)/C=C/c1ccccc1 (stereo not given) | -1.81%

Structure (SMILES) | activity change, negative = inhibition
CC1=NN(C(=O)CCCc2ccccc2)C(O)(C(F)(F)F)C1 (stereo not given) | -24.1%
O=C(CC1C(=O)N(c2ccccc2)C(=O)N1CCc1cccs1)Nc1ccc(F)cc1 (stereo not given) | -11.5%
Cc1ccc(-c2nn(C(C)(C)C)c3ncnc(N)c23)cc1 | -69.5% (active)
Cc1ccc(/C=N/NC(=O)C2=NNC(c3ccccc3)(c3ccccc3)C2)c(O)c1 | -93.6% (active)
Cc1cccc(N2CCN(C(=O)CCn3c(=O)c4cccn4c4cccnc43)CC2C)c1 (stereo not given) | 15%
CN(C(=O)CCNC(=O)Cn1ccc2ccccc2c1=O)c1ccc(Br)cc1 | 9.17%
Cc1ccccc1Cn1c2ccccc2c2cnn(CC(=O)NCc3ccco3)c(=O)c21 | -95.6% (active)
CCOc1ccc(NC(=S)NC(=O)/C=C/c2ccc(OC)cc2)c([N+](=O)[O-])c1 | 40.2%
O=C1CCN(CCCc2ccccc2)CCN1CCO | -6.21%
CCOC(=O)N1CCN(Cc2nc3c(c(=O)n(C)c(=O)n3C)n2Cc2ccccc2)CC1 | -2.17%
CN(C)CCCNC(=S)N1CCN(c2nc(-c3ccccc3)cs2)CC1 | -3.01%
COc1ccc(-c2nc(S(=O)(=O)c3ccccc3)c(N3CCCCC3)o2)cc1 | -14.3%
Cc1c(CC(=O)NCC(=O)NCC(=O)O)c(=O)oc2cc3oc4c(c3cc12)CCCC4 | -60.9% (active)
O=C1CSC(=O)N1CCOCCN1C(=O)CSC1=O | 11.3%
O=C(CS(=O)(=O)c1cccc2nsnc12)N1CCN(c2cccc(Cl)c2)CC1 | -13.3%
Cc1ccc(CN(C(=O)COc2ccc(Cl)cc2C)C2CCS(=O)(=O)C2)o1 (stereo not given) | 51.5%
CCc1ccccc1OCCSc1nc(-c2cccs2)nc2cc(=O)[nH]n12 | -12.5%
COc1ccc(-c2nnc(SCC(=O)Nc3ccccc3C)o2)cc1OC | 45.3%
Cc1nc(-c2ccc([N+](=O)[O-])cc2)c(-c2ccccc2)o1 | -90.1% (active)
CCC(=O)NC(Nc1cc(C)ccn1)(C(F)(F)F)C(F)(F)F | 27.3%
O=C(Nc1ccn(Cc2ccccc2)n1)c1n[nH]c([N+](=O)[O-])c1Cl | -0.724%
